For 97 compounds, survival results are on record in PubChem BioAssay AID463173 (ICCB-Longwood Screening Facility, Harvard Medical School, 2010).

In all, about 52,000 compounds went through this assay and about 4,300 (8.3%) were called active. This excerpt belongs to a sample that is enriched for actives. A number with no mark means an inactive call. Rule as the data show it: active = survival mostly below about 52% (no sharp cut-off); inactive = mostly above about 56%.

For this experiment, the system named is DeltatarO mutant. Nature of the experiment: S. aureus survival, RN4220 and DeltatarO strains – OD600, teichoic acid synthesis inhibitors, primary screen (AID 463173). The settings on record: S. aureus RN4220 wild type/DeltatarO growth, OD600, 18 h, hits give low values, screened at 18.75 µg/mL (by protocol).
Turning to `COc1ccc(OC)c(NC(=O)c2ccc3c(Cl)c4c(nc3c2)CCCC4)c1`, the survival is 82%.

Turning to `COc1ccc(CNC(=O)CSc2nc(-c3ccc(OC)cc3)cc(C(F)(F)F)n2)cc1`, the survival is 83%.

In the case of `CCc1ccc(-n2nc3ccc(NC(=O)c4cc5ccccc5o4)cc3n2)cc1`, the survival is 65%.

As for `CSc1ccc(CCNC(=O)c2c(C)oc3ncn(C)c(=O)c23)cc1`, the survival was -2% (active).

On to `CC1(c2ccc(Cl)cc2)CC(C)(C)N(C(=O)c2cccc(F)c2)c2ccccc21` (configuration not stated), for which the survival is 11% (active).

For the compound `CCC(=O)NC1CC(=O)N(c2ccc3c(c2)OCCO3)C1` (configuration not stated), the survival is 82%.

Take `Cc1cccc(CN2C(=O)c3ccccc3Sc3ccc(C(=O)N4CCCC4)cc32)c1`: the survival is 83%.

As for `O=C(NCc1ccccc1)c1c2c(nc3ccccc13)C(=O)N(C1CCCCC1)C2`, the survival was 69%.

In the case of `COc1ccc(CCCc2nnc(SCC(=O)Nc3ccc(Cl)cc3)o2)cc1`, the survival is 92%.

Turning to `Clc1cccc(-n2ncc3c(NCCc4ccccc4)ncnc32)c1`, the survival was 94%.

On to `COc1ccc(S(=O)(=O)N2CCCN(CC(=O)Nc3ccc(OC)cc3OC)CC2)cc1`, for which the survival was 72%.

`CN1CCN(c2ccc(-c3nc(-c4ccccc4)no3)cc2[N+](=O)[O-])CC1`: the survival is 41% (active).

For `COc1ccc(CCC(=O)NCc2nc3cccnc3n2Cc2ccc(F)cc2)cc1`, the survival was 119%.

With `CCOC(=O)N1CC=C2C(C#N)=C(N)C(C#N)(C#N)C(c3ccc(CC)cc3)C2C1` (configuration not stated), the survival was 88%.

With `Fc1ccc(C(NCCc2ccc(Cl)cc2)c2nnc(-c3ccccc3Cl)o2)cc1` (configuration not stated), the survival is 26% (active).

`Cc1ccc(-c2nn3c(-c4ccccc4C)nnc3c3ccccc23)cc1`: the survival was 40%.

With `O=C(COCc1cc(-c2cccs2)on1)N1CCN(c2ccccc2)CC1`, the survival was 72%.

As for `Cc1c(Cl)cccc1NC(=O)Cn1nnc2sc3c(c2c1=O)CCCC3`, the survival was 75%.

As for `COc1ccccc1C(=O)Nc1cccc(C(=O)OCc2cc(=O)n3c4c(sc3n2)CCCC4)c1`, the survival was 92%.

For the compound `Cc1ccc(C)c(NC(=O)CN(CCc2ccccc2)S(=O)(=O)c2ccccc2)c1`, the survival is 46% (active).

Regarding `CCc1cccc(C)c1NC(=O)Cn1ccn(Cc2ccc(Cl)cc2)c(=O)c1=O`, the survival is 41% (active).

For `CCOc1ccccc1NC(=O)Cc1noc2ccc(C)cc12`, the survival is 48%.

For the compound `CCc1ccc(-n2c(=O)c3c(C)c(C(=O)N(C)C)sc3n(CC(=O)Nc3cc(Cl)ccc3C)c2=O)cc1`, the survival was 131%.

For `CC(=O)Nc1ccc(-n2c(CCC(=O)O)ccc2-c2ccc(C)cc2)cc1`, the survival is 56%.

Regarding `COc1cccc(NC(=O)Cn2cc(C(=O)c3ccc(F)cc3)c(=O)c3cc(OC)ccc32)c1`, the survival is 92%.

Take `CCOc1ccc(CN(CCc2ccc3c(c2)OCO3)Cc2cc(OC)c(OC)cc2OC)cc1`: the survival is 44%.

`COc1ccc(-c2nc(C)c(CCNC(=O)c3cccs3)s2)cc1`: the survival was 61%.

With `CCOc1ccc(C(=O)Cn2c(=O)n3nc(CCn4nc(C)cc4C)nc3c3cc(OC)c(OC)cc32)cc1`, the survival was 98%.

`NS(=O)(=O)c1ccc(NC(=O)C2CCCO2)cc1` (configuration not stated): the survival was 95%.

For the compound `CCCCCOC(=O)CSc1nc2sc3c(c2c(=O)n1-c1ccccc1)CC(C)(CC)OC3` (configuration not stated), the survival is 36% (active).

Turning to `Cc1ccc(-c2nc3ncccc3o2)cc1NC(=O)c1ccc(-c2ccc(Cl)cc2)o1`, the survival was 35% (active).

Consider `COc1cc(Cn2c(=O)sc3ccccc32)ccc1OC(C)C`, for which the survival was 40% (active).

As to `CCCn1c(SCc2nc(-c3ccc(OC)cc3OC)no2)nnc1-c1ccc(Cl)cc1`, the survival was 53%.

For `O=C(Nc1ccc(F)cc1)c1nc(SCc2ccccc2F)ncc1Cl`, the survival is 99%.

As to `Cc1cc(C)cc(NC(=O)Cn2cc(S(=O)(=O)NC(C)(C)C)c(S(=O)(=O)NC(C)(C)C)c2)c1`, the survival is 95%.

In the case of `Cc1cc2c(cc3c(SCc4ccc(Cl)cc4)nnc(C)n32)o1`, the survival is 57%.

As for `COC(=O)c1c(NC(=O)COc2cc(C)c(Cl)c(C)c2)sc2c1CCCC2`, the survival is 147%.

Turning to `Cc1ccc(CNc2nccn(-c3cc(C)cc(C)c3)c2=O)cc1`, the survival is 95%.

Regarding `Cc1sc2nc(CN(C(=O)c3cccs3)C3CCCC3)[nH]c(=O)c2c1C`, the survival is 80%.

`Cc1ccccc1CCNC(=O)c1cc2cc(S(=O)(=O)N3CCCCC3)ccc2n1C`: the survival is 20% (active).

`N#Cc1ccccc1NC(=O)c1cccs1`: the survival is 93%.

For the compound `Cc1ccc(-n2nc(C)c3c(C(=O)Nc4ccc(C)cc4Cl)cc(C)nc32)cc1`, the survival was 63%.

As for `CCN(C(=O)CSc1nc2ccccc2n1CC(=O)Nc1cccc(C#N)c1)c1ccccc1`, the survival is 122%.

As for `Cc1cc(C)cc(NC(=O)C(C)N2Cc3ccccc3C2=O)c1` (configuration not stated), the survival is 91%.

In the case of `CC1CCc2c(sc3nnn(CC(=O)Nc4cccc(C(F)(F)F)c4)c(=O)c23)C1` (configuration not stated), the survival is 70%.

On to `COc1ccc(-c2noc(COc3cc(C)ccc3C)n2)cc1OC`, for which the survival was -5% (active).

In the case of `COc1ccc(O)c(-c2cn[nH]c2-c2cccs2)c1`, the survival was 89%.

For `CCCCN(CC)CCNC(=O)c1nn(C)c2c1CS(=O)(=O)c1ccccc1-2`, the survival is 56%.

As for `CC1CN(C(=O)C(C)Sc2nc(-c3ccccc3)cc(C(F)(F)F)n2)CC(C)O1` (configuration not stated), the survival was 78%.

For the compound `Cc1ccc(S(=O)(=O)Nc2nc3n(n2)C(c2ccccc2Cl)C=C(c2ccccc2)N3)cc1` (configuration not stated), the survival is 37% (active).

In the case of `N#CCSc1nc(N)cc(N)n1`, the survival was 52% (active).

Turning to `Cc1cc(C)cc(OCC(=O)N2CCC(c3nc4ccccc4s3)CC2)c1`, the survival was 85%.

`CCCCCCSc1ncc(C#N)c(N)n1`: the survival is 84%.

Consider `COc1ccc(-c2nc3ccc(NS(C)(=O)=O)cc3o2)cc1`, for which the survival was 77%.

Turning to `O=C1CC(c2cccc(O)c2)c2c(nc(SCc3ccccc3F)[nH]c2=O)N1` (configuration not stated), the survival is 106%.

For `Cc1ccc(NC(=O)N2CCc3cc(S(=O)(=O)N4CCC(C)CC4)ccc32)cc1F`, the survival was 105%.

Turning to `COc1cccc(Oc2nc(C)nc3c2oc2ccccc23)c1`, the survival was 25% (active).

As to `Cc1ccc(C)c(NC(=O)CN(C)S(=O)(=O)c2cccc3cccnc23)c1`, the survival was 85%.

Consider `COc1ccc(CCNC(=O)c2cc(=O)[nH]c3ccc(S(=O)(=O)N4CCCCC4C)cc23)cc1OC` (configuration not stated), for which the survival was 117%.

For the compound `Cc1cc(C(F)(F)F)n2nc(-c3ccc(Br)cc3)cc2n1`, the survival was 66%.

For `Cc1cc(N2CCCCC2)nc2ccc(NC(=O)c3cccc(Cl)c3)cc12`, the survival was 0% (active).

Regarding `Cc1cccc(-n2c3nc(=O)n(C)c(=O)c-3cc3ccc(Cl)cc32)c1C`, the survival was 81%.

With `COc1ccc(CNS(=O)(=O)c2ccc3c(c2)C(C)(C)C(=O)N3C)cc1OC`, the survival was 76%.

In the case of `Cc1ccc(-c2nc(CCNC(=O)C(=O)Nc3ccc(C)c(C)c3)cs2)cc1`, the survival is 20% (active).

On to `CCC(Sc1nc2c(sc3ccccc32)c(=O)n1CCc1ccccc1)C(=O)N(CC)CC` (configuration not stated), for which the survival is 54%.

`O=c1c2oc3ccccc3c2n(Cc2ccc(F)cc2)c(=O)n1Cc1ccco1`: the survival was 71%.

On to `Cc1cccc(Oc2nc3c(c(=O)n(C)c(=O)n3C)n2C)c1`, for which the survival was 123%.

Regarding `COc1cc(NC(=O)Cn2ncc3c([nH]c4ccc(C)cc43)c2=O)cc(OC)c1OC`, the survival is 86%.

`O=C(CSc1nc2c([nH]c3ccccc32)c(=O)n1-c1ccccc1)Nc1ccccc1F`: the survival was 96%.

Turning to `Cc1cccc(NC(=O)Cn2cc(C(=O)c3ccco3)c3ccccc32)c1C`, the survival was 55%.

Consider `CCc1cccc(CC)c1NC(=O)c1ccc2c(c1)CCN2S(=O)(=O)c1ccccc1`, for which the survival is 60%.

Consider `Cc1nnc2c(N3CCN(c4ccccc4)CC3)nc3ccc(C(=O)c4ccccc4)cc3n12`, for which the survival is 80%.

In the case of `CCOC(=O)N1c2ccccc2Sc2ccccc21`, the survival is 98%.

On to `CCc1ccc(NC(=O)CC2C(=O)N(c3cccc(C)c3)C(=O)N2Cc2cccs2)cc1` (configuration not stated), for which the survival is 20% (active).

With `O=C(Nc1cccc(F)c1)C1CCN(c2nc3ccccc3nc2C(F)(F)F)CC1`, the survival is 83%.

As to `COc1ccccc1NC(=O)c1cc(S(=O)(=O)N2CCN(c3ccccc3Cl)CC2)ccc1F`, the survival is 102%.

Take `CCOc1ccc(NC(=O)CN2CCSc3ccc(S(=O)(=O)N4CCCC4)cc32)cc1`: the survival is 76%.

Consider `CC(C)(C)c1ccc(-c2nc(S(=O)(=O)c3ccccc3)c(N3CCOCC3)o2)cc1`, for which the survival is 37% (active).

For the compound `COc1ccc(CC(=O)Nc2sc3c(c2C(=O)Nc2ccc(C)cc2)CCCCC3)cc1`, the survival is 131%.

Regarding `Brc1ccc(-c2cc(-c3ccccc3)no2)cc1`, the survival is 74%.

For `Cc1cccc(NC(=O)c2c(C)cc(C)nc2SCC(=O)Nc2c(C)cc(C)cc2C)c1`, the survival is 52%.

Consider `CCOC(=O)C(CC)Sc1nnc2[nH]c(=O)cc(C)n12` (configuration not stated), for which the survival is 52% (active).

For `CCC(C(=O)Nc1ccc(C(=O)OC)cc1)n1c(=O)c(-c2ccccc2NC(C)=O)nc2ccccc21` (configuration not stated), the survival was 94%.

For the compound `COc1ccc(OCC(=O)NCCS(=O)(=O)N2CCN(c3cccc(Cl)c3)CC2)cc1`, the survival was 85%.

For `CCC(Oc1ccccc1F)C(=O)N1CCC(c2nc3ccccc3s2)CC1` (configuration not stated), the survival is 2% (active).

Consider `CCc1ccc(NC(=O)CN2C(=O)c3ccccc3Sc3ccc(C(=O)N4CCCC4)cc32)cc1`, for which the survival is 86%.

On to `Cc1ccccc1CN1c2ccccc2-c2nc(SCC(=O)NCCc3ccccc3)ncc2S1(=O)=O`, for which the survival was 66%.

In the case of `CCOc1ccc(CN2CCN(C(=O)c3ccco3)CC2)cc1`, the survival is 77%.

Regarding `CC(=O)N1CCc2c(sc(NC(=O)CSc3ccc(C)cc3)c2-c2nc3ccccc3s2)C1`, the survival was 92%.

In the case of `O=C(NC1CC(=O)N(c2ccc(Cl)cc2)C1)c1ccc2c(c1)OCO2` (configuration not stated), the survival is 78%.

In the case of `COc1cccc(NC(=O)CN2CCCN(S(=O)(=O)c3ccc(Br)cc3)CC2)c1`, the survival is 58%.

As to `CC1=C(c2ccc(C(C)C)cc2)S(=O)(=O)N=C1N1CCN(c2ccccc2F)CC1`, the survival is 85%.

For the compound `COc1ccc(CCNc2ncnc3c2c(-c2ccccc2)cn3-c2ccc(Cl)cc2)cc1OC`, the survival was 97%.

Regarding `Cc1ccc(Sc2c(C(=O)NCc3cccc(F)c3)[nH]c3ccccc23)cc1`, the survival was 72%.

In the case of `COc1cccc(-c2nnc(SCC(=O)N3c4ccccc4Sc4ccccc43)o2)c1`, the survival is 35% (active).

With `CCN(c1cc(C)cc(C)c1)S(=O)(=O)c1nnc(NC(=O)c2ccco2)s1`, the survival was 52%.

As for `CCOC(=O)C1CCN(c2nc(-c3ccc(Br)cc3)nc3ccccc23)CC1`, the survival is 83%.
